Laboratory results from PubChem BioAssay.
The source made the active and inactive calls.

Legend:
[1] = system: Human papillomavirus type 1a protein E7 (residues 44-93); test: small molecules binding HPV E7 44-93 – biochemical, small-molecule microarray, residues 44-93, 635 nm fluorescence, primary screen (AID 1108); settings: fluorescence 635 nm, higher = more signal;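 also: E7 fragment applied at 1 µg/mL in TBST for 1 h at 4 C; score combines spot fluorescence with its signal to noise ratio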
[2] = hepatitis C replication reporter changes, two-sided – Huh7 cells, luciferase reporter, HCV replication inhibitor project, primary screen (AID 1109); settings: Huh7 HCV replicon luciferase reporter, 48 h; higher = more signal;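 also: huh7 hepatoma cells harbouring a luciferase neomycin HCV replicon reporter; luciferase luminescence as measure of HCV replicon replication; test concentration not given here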
[3] = target: Left-right determination factor 2 (Homo sapiens) (UniProt O00292); test: small molecules binding LEFTY2 protein – biochemical, small-molecule microarray, 635 nm fluorescence scan, primary screen (AID 1110); settings: higher = more signal
Sequence of Left-right determination factor 2 (Homo sapiens) (O00292 whole entry, looked up): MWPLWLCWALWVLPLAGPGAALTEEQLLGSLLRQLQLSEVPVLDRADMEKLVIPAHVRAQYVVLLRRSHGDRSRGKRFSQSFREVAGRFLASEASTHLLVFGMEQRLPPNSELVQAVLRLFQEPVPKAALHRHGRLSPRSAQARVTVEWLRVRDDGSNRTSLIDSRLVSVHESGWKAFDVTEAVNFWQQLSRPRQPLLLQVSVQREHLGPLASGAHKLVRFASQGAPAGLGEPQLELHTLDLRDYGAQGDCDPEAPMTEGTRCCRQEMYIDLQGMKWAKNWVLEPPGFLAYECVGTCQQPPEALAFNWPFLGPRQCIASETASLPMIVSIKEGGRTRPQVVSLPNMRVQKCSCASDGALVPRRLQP

[4] = target: Calmodulin-1 (Homo sapiens) (UniProt P0DP23); test: small molecules binding calmodulin-1 with EGTA – biochemical, small-molecule microarray, Cy5-labelled CALM1, profiling panel (AID 1111); settings: Cy5-CALM1 binding fluorescence, higher = more signal;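 also: labelled calmodulin applied in Tris saline Tween buffer holding calcium plus EGTA and DTT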
[5] = target: Calmodulin-1 (Homo sapiens) (UniProt P0DP23); test: small molecules binding Ca-loaded calmodulin-1 – biochemical, small-molecule microarray, Cy5-labelled CALM1, plus calcium, artefact control for SMM control-protein annotation, profiling panel (AID 1112); settings: Cy5-CALM1 binding fluorescence, higher = more signal;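 also: score merges spot fluorescence with signal to noise from triplicate slides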
[6] = probe aWnt5a binding to arrayed compounds – biochemical, biotinylated probe, 635/667 nm fluorescence, primary screen (AID 1113); settings: small-molecule microarray, higher = more signal;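 also: score merges 667 nm fluorescence intensity with signal-to-noise per printed feature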
[7] = probe aShh binding to arrayed compounds – biochemical, biotinylated probe, 635/667 nm fluorescence, primary screen (AID 1114); settings: small-molecule microarray, higher = more signal;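 also: probe is biotin-labelled aShh protein from a stem cell growth factor screen; measures binding of labelled protein to compounds printed on the slide; score merges feature fluorescence at 667 nm with signal-to-noise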
[8] = probe aNog binding to arrayed compounds – biochemical, biotinylated probe, 635/667 nm fluorescence, primary screen (AID 1115); settings: small-molecule microarray, higher = more signal;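 also: probe is biotinylated aNog protein used at 0.15 µg/mL for 1 h at 4 C; z-score combines 667 nm fluorescence of each spot with its signal to noise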
[9] = target: Torsin-1A-interacting protein 1 (Homo sapiens) (UniProt Q5JTV8); test: compound microarray binding of lysate hLAP1 – cell lysate, small-molecule microarray, COS7 lysate, 635/667 nm fluorescence, primary screen (AID 1116); settings: 635 nm fluorescence, higher = more signal
Sequence of Torsin-1A-interacting protein 1 (Homo sapiens) (Q5JTV8 whole entry, looked up): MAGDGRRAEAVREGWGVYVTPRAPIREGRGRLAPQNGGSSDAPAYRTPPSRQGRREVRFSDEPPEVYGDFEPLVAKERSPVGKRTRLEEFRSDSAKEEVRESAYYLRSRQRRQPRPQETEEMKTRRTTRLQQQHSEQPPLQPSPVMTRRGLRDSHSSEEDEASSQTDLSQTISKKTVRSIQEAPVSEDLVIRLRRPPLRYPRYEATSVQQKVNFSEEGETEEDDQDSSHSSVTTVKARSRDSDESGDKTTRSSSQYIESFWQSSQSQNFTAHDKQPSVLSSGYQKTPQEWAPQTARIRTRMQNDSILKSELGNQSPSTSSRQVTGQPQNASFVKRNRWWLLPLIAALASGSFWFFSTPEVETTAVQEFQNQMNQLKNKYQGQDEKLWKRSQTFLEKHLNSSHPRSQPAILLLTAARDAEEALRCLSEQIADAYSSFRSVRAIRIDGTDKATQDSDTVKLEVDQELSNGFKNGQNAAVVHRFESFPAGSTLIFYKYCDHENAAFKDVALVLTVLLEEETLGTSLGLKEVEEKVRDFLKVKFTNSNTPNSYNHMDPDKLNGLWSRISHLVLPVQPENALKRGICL

[10] = target: Alpha-bungarotoxin (Bungarus multicinctus) (UniProt P60615); test: compounds binding labelled alpha-BTX control protein – biochemical, small-molecule microarray, Alexa647 label, 635/667 nm fluorescence, artefact control for SMM control protein annotation, profiling panel (AID 1117); settings: alpha-BTX-A647 binding fluorescence, higher = more signal
Sequence of Alpha-bungarotoxin (Bungarus multicinctus) (P60615 whole entry, looked up): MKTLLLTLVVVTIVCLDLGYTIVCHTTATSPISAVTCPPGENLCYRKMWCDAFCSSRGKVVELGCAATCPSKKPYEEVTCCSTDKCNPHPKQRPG

Albumin (Bos taurus) = Albumin (Bos taurus) (UniProt P02769); test: compounds binding labelled BSA control protein – biochemical, small-molecule microarray, Alexa647 label, 635/667 nm fluorescence, artefact control for SMM control protein annotation, profiling panel (AID 1118); settings: BSA-A647 binding, fluorescence 635 nm, higher = more signal;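 also: score merges 667 nm emission intensity and signal-to-noise per printed compound spot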
Sequence of Albumin (Bos taurus) (P02769 whole entry, looked up): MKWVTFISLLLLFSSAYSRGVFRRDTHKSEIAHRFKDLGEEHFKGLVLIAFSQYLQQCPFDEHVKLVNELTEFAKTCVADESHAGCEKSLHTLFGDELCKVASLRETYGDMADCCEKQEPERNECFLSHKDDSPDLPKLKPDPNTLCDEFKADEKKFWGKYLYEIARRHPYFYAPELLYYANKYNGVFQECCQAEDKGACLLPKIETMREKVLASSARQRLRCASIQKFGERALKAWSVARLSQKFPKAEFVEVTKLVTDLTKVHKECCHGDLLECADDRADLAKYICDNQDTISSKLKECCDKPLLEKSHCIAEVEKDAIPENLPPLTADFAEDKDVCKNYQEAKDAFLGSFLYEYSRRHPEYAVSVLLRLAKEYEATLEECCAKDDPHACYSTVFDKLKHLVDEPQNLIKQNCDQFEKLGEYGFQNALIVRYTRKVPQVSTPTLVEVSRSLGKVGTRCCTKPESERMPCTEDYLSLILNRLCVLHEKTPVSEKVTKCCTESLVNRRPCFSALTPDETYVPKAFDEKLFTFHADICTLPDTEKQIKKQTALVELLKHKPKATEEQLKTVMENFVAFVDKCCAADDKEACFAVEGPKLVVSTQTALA

[11] = probe aXIP binding to arrayed compounds – biochemical, NeuroSMM set, 635/667 nm fluorescence, primary screen (AID 1119); settings: small-molecule microarray, higher = more signal, called active from +8 up or from −8 down;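 also: probe is the protein aXip251-270 applied at 1 µg/mL to compound-printed slides; binding of probe to printed compounds measured as 667 nm fluorescence plus signal to noise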
[12] = probe aNOTCH3 binding on compound microarray – biochemical, small-molecule microarray, 635/667 nm fluorescence, primary screen (AID 1120); settings: higher = more signal;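 also: probe is a biotin-tagged antibody raised against NOTCH3 rather than NOTCH3 protein; score merges spot fluorescence near 667 nm with spot signal to noise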
[13] = probe aNOTCH2 binding on compound microarray – biochemical, small-molecule microarray, 635/667 nm fluorescence, primary screen (AID 1121); settings: higher = more signal;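 also: score merges feature fluorescence read at 667 nm with its signal to noise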
[14] = target: Carbonic anhydrase 2 (Homo sapiens) (UniProt P00918); test: compounds binding carbonic anhydrase 2 – biochemical, small-molecule microarray, Alexa647-labelled CAII, profiling panel (AID 1122); settings: CAII-A647 binding fluorescence, higher = more signal
[15] = COS7 lysate on small-molecule microarray, probe aHis, 635 nm (AID 1123); settings: COS7 cell lysate, fluorescence, higher = more signal;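 also: z-score combines 667nm fluorescence intensity with signal-to-noise per printed compound spot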
[16] = probe aLAP1 signal on lysate-treated microarray – cell lysate, small-molecule microarray, COS7 lysate, primary screen (AID 1124); settings: probe aLAP1, fluorescence, higher = more signal;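 also: lysate comes from COS7 cells expressing LAP1 and is applied at 0.3 µg/mL; score merges spot fluorescence near 667 nm with signal-to-noise over triplicate slides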
Sam68 (KHDRBS1) = test: compounds binding KHDRBS1 protein – biochemical, small-molecule microarray, 635 nm fluorescence, primary screen (AID 1125); settings: higher = more signal;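 also: score merges 667 nm channel intensity with signal to noise over triplicate slides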
[17] = system: Chordin-like protein 2 (CHRDL2); test: compounds binding chordin-like 2 – biochemical, small-molecule microarray, 635 nm fluorescence, primary screen (AID 1126); settings: fluorescence 635 nm, higher = more signal;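 also: printed compound slides probed with Chrdl2 protein at 4 µg/mL for 1 h at 4 C; score merges 667 nm emission intensity with signal to noise over three replicate slides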
[18] = target: Concanavalin-A (Canavalia ensiformis) (UniProt P02866); test: compounds binding concanavalin A lectin – biochemical, small-molecule microarray, Alexa647 label, 635 nm, artefact control for SMM control protein annotation, primary screen (AID 1127); settings: ConA-A647 binding fluorescence, higher = more signal;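 also: z combines 667 nm emission intensity with signal-to-noise across three replicate slides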
Sequence of Concanavalin-A (Canavalia ensiformis) (P02866 whole entry, looked up): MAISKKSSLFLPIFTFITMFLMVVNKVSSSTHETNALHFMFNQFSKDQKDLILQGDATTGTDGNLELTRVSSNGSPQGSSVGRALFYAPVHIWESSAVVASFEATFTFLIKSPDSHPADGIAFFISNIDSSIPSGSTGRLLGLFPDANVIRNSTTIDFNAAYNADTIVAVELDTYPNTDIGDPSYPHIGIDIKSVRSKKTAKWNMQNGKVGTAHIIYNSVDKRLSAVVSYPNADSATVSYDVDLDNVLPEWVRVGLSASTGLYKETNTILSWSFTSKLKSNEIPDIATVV

## C#CCCCON=C1C[C@@H](O)[C@@H](O)[C@@H]2[C@@H]3C(=O)N([C@@H](C)c4ccccc4)C(=O)[C@@H]3CC[C@@H]12
[1]
  composite z-score: -0.31
[2]
  z-score: 1.14
[3]
  composite z-score: 0.201
[4]
  composite z-score: -0.172
[5]
  composite z-score: -0.274
[6]
  composite z-score: -0.166
[7]
  composite z-score: -0.0553
[8]
  composite z-score: 0.167
[9]
  composite z-score: -0.512
[10]
  composite z-score: 0.46
Albumin (Bos taurus)
  composite z-score: 0.356
[11]
  composite Z-score: -0.51 (inactive)
[12]
  composite z-score: 0.114
[13]
  composite z-score: -0.165
[14]
  composite z-score: 0.717
[15]
  composite z-score: 0.0072
[16]
  composite z-score: 0.0247
Sam68 (KHDRBS1)
  composite z-score: -0.105
[17]
  composite z-score: -0.13
[18]
  composite z-score: 0.123

## C=CC[C@@H]1C=C[C@H](ON=C[C@@H](NS(=O)(=O)c2ccc(C)cc2)[C@H](C)C=CCC(=O)OC)[C@@H](CO)O1
[1]
  composite z-score: -0.782
[2]
  z-score: -0.0493
[3]
  composite z-score: 0.917
[4]
  composite z-score: -0.83
[5]
  composite z-score: -0.984
[6]
  composite z-score: -0.13
[7]
  composite z-score: -0.138
[8]
  composite z-score: -0.402
[9]
  composite z-score: 0.269
[10]
  composite z-score: 0.452
Albumin (Bos taurus)
  composite z-score: 0.766
[11]
  composite Z-score: 0.819 (inactive)
[12]
  composite z-score: 0.0232
[13]
  composite z-score: -0.0393
[14]
  composite z-score: -0.277
[15]
  composite z-score: -0.327
[16]
  composite z-score: 0.0555
Sam68 (KHDRBS1)
  composite z-score: -0.483
[17]
  composite z-score: 0.487
[18]
  composite z-score: -1.58

## CC(C)C(=O)N[C@H]1CCCN1C(=O)C=Cc1ccccc1
[1]
  composite z-score: 0.531
[2]
  z-score: -0.206
[3]
  composite z-score: 0.681
[4]
  composite z-score: -0.266
[5]
  composite z-score: -0.306
[6]
  composite z-score: 0.0495
[7]
  composite z-score: 0.3
[8]
  composite z-score: 0.254
[9]
  composite z-score: 0.289
[10]
  composite z-score: 0.0359
Albumin (Bos taurus)
  composite z-score: 0.564
[11]
  composite Z-score: -0.087 (inactive)
[12]
  composite z-score: 0.276
[13]
  composite z-score: 0.0062
[14]
  composite z-score: 0.267
[15]
  composite z-score: 0.253
[16]
  composite z-score: 0.0905
Sam68 (KHDRBS1)
  composite z-score: 0.752
[17]
  composite z-score: 0.242
[18]
  composite z-score: 0.163

## CCOC(=O)NN=C1C[C@@H](O)[C@@H](O)[C@@H]2[C@@H]3C(=O)N(C[C@@H]4CCCO4)C(=O)[C@@H]3CC[C@H]12
[1]
  composite z-score: 0.463
[2]
  z-score: -0.0078
[3]
  composite z-score: 0.828
[4]
  composite z-score: -0.47
[5]
  composite z-score: -0.593
[6]
  composite z-score: -0.169
[7]
  composite z-score: -0.0146
[8]
  composite z-score: -0.166
[9]
  composite z-score: 0.998
[10]
  composite z-score: -0.213
Albumin (Bos taurus)
  composite z-score: 0.34
[11]
  composite Z-score: -0.161 (inactive)
[12]
  composite z-score: -0.0057
[13]
  composite z-score: -0.15
[14]
  composite z-score: -0.144
[15]
  composite z-score: 0.19
[16]
  composite z-score: 0.299
Sam68 (KHDRBS1)
  composite z-score: 0.31
[17]
  composite z-score: 0.245
[18]
  composite z-score: 0.111

## CCc1cc2c(nc1CC)CCN(CCC(C)=NOC[C@@H](C)[C@H](OCc1ccccc1)C(C)C)C2
[1]
  composite z-score: -0.461
[2]
  z-score: -1.14
[3]
  composite z-score: -0.964
[4]
  composite z-score: -1.3
[5]
  composite z-score: -0.139
[6]
  composite z-score: -0.247
[7]
  composite z-score: -0.0035
[8]
  composite z-score: -0.411
[9]
  composite z-score: -0.667
[10]
  composite z-score: -0.86
Albumin (Bos taurus)
  composite z-score: 0.742
[11]
  composite Z-score: 0.551 (inactive)
[12]
  composite z-score: -0.443
[13]
  composite z-score: -0.135
[14]
  composite z-score: -0.25
[15]
  composite z-score: -0.171
[16]
  composite z-score: -0.383
Sam68 (KHDRBS1)
  composite z-score: -0.16
[17]
  composite z-score: -1.05
[18]
  composite z-score: -1.12

## COC(=O)[C@H](C)NC(=O)CCC1CC(OC(=O)NCc2cccc3ccccc23)CC2(CCCC(COC(=O)NCCc3ccccc3OC)O2)O1 (stereo not given in full)
[1]
  composite z-score: 1.39
[2]
  z-score: -0.314
[3]
  composite z-score: 0.621
[4]
  composite z-score: 0.75
[5]
  composite z-score: -0.37
[6]
  composite z-score: -0.15
[7]
  composite z-score: 0.0141
[8]
  composite z-score: 0.0356
[9]
  composite z-score: 0.787
[10]
  composite z-score: 0.638
Albumin (Bos taurus)
  composite z-score: 0.707
[11]
  composite Z-score: -0.18 (inactive)
[12]
  composite z-score: 0.0893
[13]
  composite z-score: -0.185
[14]
  composite z-score: 0.548
[15]
  composite z-score: 1.06
[16]
  composite z-score: -0.557
Sam68 (KHDRBS1)
  composite z-score: 1.3
[17]
  composite z-score: 0.409
[18]
  composite z-score: 0.917

## CC#CCOCCC=C1c2ccccc2[C@@H](OC)[C@@H]1C
[1]
  composite z-score: -1.14
[2]
  z-score: -0.692
[3]
  composite z-score: 0.0778
[4]
  composite z-score: -1.06
[5]
  composite z-score: -1.18
[6]
  composite z-score: -0.0977
[7]
  composite z-score: -0.138
[8]
  composite z-score: -0.209
[9]
  composite z-score: 0.139
[10]
  composite z-score: -0.0725
Albumin (Bos taurus)
  composite z-score: 0.556
[11]
  composite Z-score: 0.549 (inactive)
[12]
  composite z-score: -0.128
[13]
  composite z-score: -0.101
[14]
  composite z-score: 0.336
[15]
  composite z-score: -0.336
[16]
  composite z-score: -0.0059
Sam68 (KHDRBS1)
  composite z-score: 0.151
[17]
  composite z-score: 0.337
[18]
  composite z-score: -0.515
